Results published in the supplement of paper PMC10981050.
Where a name gives a salt, the structure may show the parent alone.

What follows are molecules tested on MOLM14 (assay: cell viability relative to vehicle control; higher = less cytotoxic). Settings: 10 µM; SRSF2 genotype: SRSF2 wt/wt.
Method in brief: (§1)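 Four leukaemia lines, as CRISPR-edited mutant clones and isogenic wild-type clones, were tested against Selleck bioactive, kinase and epigenetic probe libraries after removal of identity-inconsistent compounds. Cells were exposed to a single 10 µM dose for 48 h, and CellTiter-Glo luminescence was then read. Viability was calculated relative to the on-plate vehicle control.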

Compound | cell viability [%]
O=C(O)Cc1cccc2ccccc12 [Potassium 1-Naphthaleneacetate] | 95.4
O=c1[nH]c(=O)n([C@H]2C[C@H](O)[C@@H](CO)O2)cc1C(F)(F)F [Trifluridine (Viroptic)] | 18.8
C[C@@H](Oc1cc(-n2cnc3ccc(CN4CCN(C)CC4)cc32)sc1C(N)=O)c1ccccc1C(F)(F)F | 7.12
COc1cccc(OC)c1C(=O)OCc1cc(O)ccc1O[C@@H]1O[C@H](CO)[C@@H](O)[C@H](O)[C@H]1O [Curculigoside] | 105
OC[C@@H](O)[C@@H](O)[C@H](O)[C@@H](O)CO [Sorbitol (Glucitol)] | 104
CC(=O)CCC=C(C)CCC=C(C)CCC=C(C)CCC=C(C)C [Teprenone] | 96.5
C[C@]12CC[C@@H]3c4ccc(O)cc4CC[C@H]3[C@@H]1CC[C@@H]2O [Estradiol] | 98.6
CCCNC(C)C(=O)Nc1c(C)csc1C(=O)OC (stereo not given) [Articaine HCl] | 107
O=C1N=C(N2CCOCC2)CN1c1ccc(Cl)cc1 | 104
COc1cc(N2CCC(N3CCN(C)CC3)CC2)ccc1Nc1ncnc(Nc2ccccc2S(=O)(=O)C(C)C)n1 | 31.1
C[Si](C)(C)CCOCn1ccc2c(-c3cn[nH]c3)ncnc21 | 106
C[C@@H]1CC[C@H]2C(C)(C)[C@H]3C[C@@]12CC[C@@]3(C)O [Cedrol] | 104
C[C@H]1c2cccc(O)c2C(O)=C2C(=O)[C@]3(O)C(O)=C(C(N)=O)C(=O)[C@@H](N(C)C)[C@@H]3[C@@H](O)[C@@H]21 [Doxycycline] | 99.5
CNC[C@H](O)[C@@H](O)[C@H](O)[C@H](O)CO [Meglumine] | 107
CC1=NN(c2ccccc2)C(=O)C1 [Edaravone (MCI-186)] | 109
CN1CCN2c3ncccc3Cc3ccccc3C2C1 (stereo not given) [Mirtazapine (Remeron, Avanza)] | 97.4
CC(O)C(O)c1cnc2nc(N)[nH]c(=O)c2n1 (stereo not given) [6-Biopterin] | 106

What follows are molecules tested on OCI-AML2 in the same assay as above. Settings: 10 µM; SRSF2 genotype: P95H/wt.
Method in brief: as §1

Compound | cell viability [%]
NC(=O)c1cccc2cn(-c3ccc(C4CCCNC4)cc3)nc12 (stereo not given) [MK-4827(Niraparib)] | 45.3
CCOC(=O)C1=C(COCCN)NC(C)=C(C(=O)OC)C1c1ccccc1Cl (stereo not given) [Amlodipine besylate (Norvasc)] | 36.2
Cc1ccccc1C(OCCN(C)C)c1ccccc1 (stereo not given) [Orphenadrine citrate (Norflex)] | 83.2
Cc1ccc(C(C)C)cc1O [Carvacrol] | 92.8
CN1CCN(c2ccc(C(=O)Nc3n[nH]c4ccc(Cc5cc(F)cc(F)c5)cc34)c(NC3CCOCC3)c2)CC1 [Entrectinib (RXDX-101)] | 0.22
Nc1nc(N)nc(-c2cc(Cl)ccc2Cl)n1 [Irsogladine] | 108
O=C(Nc1ncc([N+](=O)[O-])s1)c1ccccc1O [Tizoxanide] | 91.2
CO[C@H]1C[C@@H]2CC[C@@H](C)[C@@](O)(O2)C(=O)C(=O)N2CCCC[C@H]2C(=O)O[C@H]([C@H](C)C[C@@H]2CC[C@H](n3cnnn3)[C@H](OC)C2)CC(=O)[C@H](C)/C=C(\C)[C@@H](O)[C@@H](OC)C(=O)[C@H](C)C[C@H](C)/C=C/C=C/C=C/1C [Zotarolimus (ABT-578)] | 64.2
O=C(c1ccc(OCCCc2c[nH]cn2)cc1)C1CC1 [Ciproxifan Maleate] | 71.8
Cc1ccc2nc(CN(CCN(Cc3nc4ccc(C)cc4[nH]3)Cc3nc4ccc(C)cc4[nH]3)Cc3nc4ccc(C)cc4[nH]3)[nH]c2c1 | 0.47
Nc1c(Br)cc(Br)cc1CN[C@H]1CC[C@H](O)CC1 [Ambroxol] | 104
O=c1cc(-c2ccc(O)c(O)c2)oc2cc(O)c([C@@H]3O[C@H](CO)[C@@H](O)[C@H](O)[C@H]3O)c(O)c12 [Homoorientin] | 86.7
CC(C)(O)CC(=O)NCCn1ccc2ncnc(Nc3ccc(Oc4cccc(C(F)(F)F)c4)c(Cl)c3)c21 | 74.8
C=CC(=O)Nc1cccc(Nc2nc(Nc3ccc(OCCOC)cc3)ncc2F)c1 | 28.2
Cc1ncc(COP(=O)(O)O)c(C=O)c1O [Pyridoxal phosphate] | 103
NC(=O)c1cnccn1 [Pyrazinamide (Pyrazinoic acid amide)] | 95.6
O=C(O)c1ccc(O)c(O)c1 [Protocatechuic acid] | 98.4
O=C(NC(NC(=S)Nc1ccc(F)c([N+](=O)[O-])c1)C(Cl)(Cl)Cl)C(c1ccccc1)c1ccccc1 (stereo not given) | 1.61
